# Results: ChEMBL document CHEMBL3433997, “St. Jude Leishmania screening dataset” (2016)
# What was measured:
# Type in all cases: functional
# [1] = molecular target: Solute carrier family 2, facilitated glucose transporter member 1 (Homo sapiens) (UniProt P11166); experiment: ST_JUDE_LEISH: Cytotoxicity at 2uM final concentration against transgenic Leishmania Mexicana promastigotes LmGLUT1 that are glucose transport deficient and complemented with the human glucose transporter GLUT1. Activity is measured by DNA content using SYBR green in vitro
# Sequence of Solute carrier family 2, facilitated glucose transporter member 1 (Homo sapiens) (P11166 whole entry): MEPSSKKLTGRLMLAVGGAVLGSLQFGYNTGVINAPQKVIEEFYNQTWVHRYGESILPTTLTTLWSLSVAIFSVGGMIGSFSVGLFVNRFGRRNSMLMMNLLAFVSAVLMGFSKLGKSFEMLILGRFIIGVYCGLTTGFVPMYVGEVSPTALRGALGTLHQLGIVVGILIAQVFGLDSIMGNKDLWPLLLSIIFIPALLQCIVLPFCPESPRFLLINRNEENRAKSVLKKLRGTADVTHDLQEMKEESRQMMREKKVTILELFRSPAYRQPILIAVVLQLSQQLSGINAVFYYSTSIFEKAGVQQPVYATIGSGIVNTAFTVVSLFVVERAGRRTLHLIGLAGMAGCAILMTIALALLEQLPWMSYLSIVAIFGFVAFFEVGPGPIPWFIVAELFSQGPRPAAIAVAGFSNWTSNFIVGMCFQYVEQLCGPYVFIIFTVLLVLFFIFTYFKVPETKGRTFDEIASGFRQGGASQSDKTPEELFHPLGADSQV
# [2] = molecular target: Hexose transporter 1 (Plasmodium falciparum) (UniProt O97467); experiment: ST_JUDE_LEISH: Cytotoxicity at 2uM final concentration against transgenic Leishmania Mexicana promastigotes LmPfHT that are glucose transport deficient and complemented with the Plasmodium falciparum hexose transporter. Activity is measured by DNA content using SYBR green in vitro
# [3] = molecular target: Glucose transporter (Leishmania mexicana) (UniProt O61059); experiment: ST_JUDE_LEISH: Cytotoxicity at 2uM final concentration against transgenic Leishmania Mexicana promastigotes LmGT2 that are glucose transport deficient and complemented with the L. Mexicana glucose transporter 2. Activity is measured by DNA content using SYBR green in vitro
Structure (SMILES),inhibition [1] [%],inhibition [2] [%],inhibition [3] [%]
O=C(C=Cc1ccccc1)Nc1ccc(C#CC=Cc2ccc(NC(=O)C=Cc3ccccc3)cc2)cc1,2.7,2.84,2.16
CC[C@H](C)CNC(=O)c1cncc(-c2cccc(CNCCCc3ccccc3)c2)c1,4.76,3.06,4.25
CN1CCC(Oc2ccc(NC(=O)c3ccc4c(=O)n(Cc5ccccc5)cnc4c3)cc2Cl)CC1,32.8,57.4,8.76
O=C(Nc1nccs1)c1sc2ccccc2c1O,3.63,2.26,1.45
CCCc1cc(N2CCC(N3CCCC3)CC2)nc(Nc2ccc(Cl)cc2)n1,-1.71,2.3,0.85
Cc1[nH]c2ccc(O)cc2c1C1CCN(CCCCCNC(=O)/C=C/c2ccc(Cl)c(Cl)c2)CC1,0.59,0.7,0.96
COc1ccc(CNC2CCN(C)CC2)cc1-c1ccc(S(=O)(=O)NC2CCC2)s1,1.49,4.46,0.46
COc1ccc(CN2CCC(N3CC(c4ccccc4)(c4ccccc4)OCC3=O)C2)c(O)c1 (configuration not stated),-1.54,-0.28,-1.56
N#Cc1cc(C(=O)Nc2ccccc2)c(N)nc1SCC(=O)Nc1ccc(Br)cc1,8.21,5.88,4.96
CC(C)c1ccc2oc(-c3ccc(NC(=O)c4ccc([N+](=O)[O-])o4)cc3)nc2c1,10.9,10.2,4.26
COc1ccc(/C=C/C(=O)Nc2ccc(-c3ccncc3)cc2)cc1CCCN(C)C,6.87,5.55,6.94
O=C1Nc2cccc3c2C1(CCCCN1CCC(c2c(-c4ccccc4)[nH]c4ccccc24)CC1)CCC3 (configuration not stated),3.04,2.74,-0.14
COc1cc(NC(=O)C(c2ccc(Cl)cc2)C(C)C)cc(OC)c1 (configuration not stated),2.88,2.55,1.33
Cc1cccc2nc(-c3cccc(-c4cccc(NC(=O)C(C)CN(C)C)c4)c3)[nH]c12 (configuration not stated),1.51,1.39,2.3
CC=CC(=O)N1CCN(c2nccc(-c3ccc(C(C)(C)C)cc3)n2)CC1,8.6,9.97,7.85
Cn1cncc1C(=O)Nc1cccc(-c2ccc(-c3nc4ccccc4[nH]3)s2)c1,3.45,2.88,4.94
COc1cc2nc(NCCn3ccnc3C)nc(NCCc3ccccc3)c2cc1OC,1.91,1.02,2.18
COc1ccc(-c2c(C(F)(F)F)nn(C)c2NC(=O)Nc2ccc(F)cc2F)cc1,-1.15,-0.84,1.24
NC1=NC2(CCCC2)C(c2ccc(Cl)c(Cl)c2)C(N)=N1 (configuration not stated),2.63,3.21,4.7
CC(=NNC(S)=NCCc1ccccc1)c1ccccn1,57.4,68,23.6
COc1ccc(CN2CCCN(Cc3cccc(C(=O)Nc4ccc(C(C)(C)C)cc4)c3)CC2)cc1,7.71,5.46,3.17
O=C1c2ccccc2C(=O)N1CCOc1c(Br)cc(Br)cc1CNCCCNc1cc(=O)c2ccccc2[nH]1,2.28,1.96,3.03
COc1ccc(-c2csc3ncnc(Cl)c23)cc1OC,3.91,3.53,-0.23
Cn1nc2ccc3ccccc3c2nc1=N,59.2,44.1,18.6
CCC(CC)(CCC#N)CN(C[C@@H](O)[C@H](Cc1ccccc1)NC(=O)OC(C)(C)C)S(=O)(=O)c1ccc(OC)cc1,-0.65,0.74,0.65

Structure (SMILES),inhibition [1] [%],inhibition [2] [%],inhibition [3] [%]
COc1ccc(OC)c(NC(=O)c2c(-c3c(F)cccc3Cl)noc2C)c1,5.12,3.64,2.52
CC=CC1CCNC(C(O)c2ccnc3ccc(OC)cc23)C1 (configuration not stated),2.16,2.5,2.9
CCCCN(Cc1cccc(C(F)(F)F)c1Cl)c1ccc(C(O)(C(F)(F)F)C(F)(F)F)cc1,7.39,6.7,6.39
CCCCCCN1CCC(NCc2cccc([N+](=O)[O-])c2)CC1,3.72,5.68,4.96
CCCc1cc(OC)c(C[C@H]2c3cc(O)c(Cl)cc3CCN2C)cc1OC,0.24,1.13,1.4
O=C(Nc1ccc(Br)c(C(F)(F)F)c1)c1cccc([N+](=O)[O-])c1,3.35,2.2,-0.11
COc1ccc(NC(=O)CSc2nc(-c3ccccc3Cl)ns2)cc1OC,-0.51,-0.5,2.58
COc1ccc(-c2cc(C(=O)Nc3ccc(CCCN(C)Cc4ccc(OC)c(OC)c4)cc3)c3ccccc3n2)cc1,13.6,2.41,1.44
COc1cc(Cc2cnc(N)nc2N)ccc1OCc1ccc(-c2ccccc2C#N)cc1,0.17,0.47,-0.89
COc1ccc(-c2nc(NC(=O)Cc3ccc(OC)c(OC)c3)sc2C)cc1,1.75,3.07,1.83
CC(C)(C)OC(=O)Cn1cnc2cc(NC(=O)c3cc([N+](=O)[O-])cc([N+](=O)[O-])c3)ccc21,3.13,4.11,3.89
CN(CC(=O)Nc1cc(C(F)(F)F)ccc1-n1cncn1)Cc1nc2ccccc2s1,2.07,2.69,5.21
CCOC(=O)c1ccc(-c2cnc(N)c(-c3nc4cccc(C)c4[nH]3)c2)cc1,6.18,6.96,4.47
N=C(N)NN=Cc1c2ccc(Cl)cc2c(Cl)c2ccc(Cl)cc12,83.8,23.8,61.9
Cc1ccc(Nc2nccc(NCC(O)c3cccc(C(F)(F)F)c3)n2)cc1 (configuration not stated),4.66,4,0.81
COc1ccc(C=C2SC(=O)N=C2Nc2ccccc2)c(OC)c1,6.71,5.61,2.58
CCC(C)C#Cc1c(C)nc(N)nc1N (configuration not stated),0.18,0.61,0.17
NC(=O)c1ccc(NCC(=O)Nc2cccc(-c3cccc(-c4nc5ccccc5[nH]4)c3)c2)cc1,2.82,4.21,0.95
Cc1cc(C2CCN(CCCCNC(=O)c3ccc(NC(=O)c4ccc(Cl)cc4)cc3)CC2)c(C)cc1OCc1ccncc1,8.72,7.09,7.42
Cc1ccccc1C(=O)NC(NC(=S)Nc1ccc([N+](=O)[O-])cc1)C(Cl)(Cl)Cl (configuration not stated),0.54,-1.37,0.22
CS(=O)(=O)c1ccc2[nH]c(-c3cc(-c4ccc(OCCN5CCOCC5)cc4)cnc3N)nc2c1,6.63,6.02,4.16
CN1N=C2c3ccccc3CCC2C1c1ccc(C#N)cc1 (configuration not stated),12.4,9.98,7.86
COc1ccc(-c2ccc(NC(=O)c3cccc(Cl)c3)cc2)cc1CNC(C)C,4.75,5.52,1.96
CC(=O)Nc1ccc2[nH]cc(C3CCN(CC4CCC(NC(=O)/C=C/c5ccccc5Cl)CC4)CC3)c2n1 (configuration not stated),6.86,5.52,6.59
Cc1noc(C)c1CN1CCCN(c2ccc3c(c2)CCN(Cc2ccc(-c4ncc[nH]4)cc2)CC3)CC1,1.29,3.6,1.65

Structure (SMILES),inhibition [1] [%],inhibition [2] [%],inhibition [3] [%]
Cn1c(N)cc(-c2cccc(I)c2)c2c(=O)nc(N)nc1-2,4.12,4.5,2.89
CC1CCN(CCCNc2ccc(C(=O)Nc3ccc(C(F)(F)F)cc3)cc2[N+](=O)[O-])CC1,4.71,1.65,5.07
O=C(Nc1ccc(Cl)c(Cl)c1)N1CCc2cc3nccc(N4CCN5CCC[C@H]5C4)c3cc21,3.24,4.53,4.1
CCOc1ccc2[nH]c(-c3ccccc3)cc(=NN=Cc3ccncc3)c2c1,1.66,4.54,-0.25
CCC(=O)N1CCc2cc(Br)cc(S(=O)(=O)N3CC(C)CC(C)C3)c21 (configuration not stated),5.05,3.54,3.73
O=C(NC1CCN(Cc2cccc(C(F)(F)F)c2)CC1)c1ccc(-c2cccc(C(F)(F)F)c2)s1,6.34,3.03,6.14
CCn1c(SCC(=O)Nc2cc(C(F)(F)F)ccc2Cl)nc2ccccc2c1=O,1.69,3.62,4.32
Cc1ccccc1Cn1ccc2c3c(N)nc(N)nc3ccc21,92.7,87.7,81.9
N#Cc1cccc(Nc2ncc3c(-c4cccc(NC(=O)Cc5cccc(Cl)c5)c4)c[nH]c3n2)c1,3.15,2.53,0.18
O=C(Nc1ccccc1)N(Cc1cccc(-c2cccc(CNCc3ccc4c(c3)OCO4)c2)c1)C1CCN(Cc2ccccc2)CC1,0.53,1.69,2.79
Fc1ccc2[nH]ccc(=NN=CC=Cc3ccccc3)c2c1,1.52,3,-2.56
Cc1cccc2nc(-c3cccc(-c4cccc(CNCCc5ccncc5)c4)c3)[nH]c12,-1.47,1.2,-1.48
Cc1cc(N)nc2ccc(-c3ccc(CCN)cc3)cc12,2.07,3.64,0.96
Cc1c(N=O)cc(C(C)(C)C)c(O)c1C(=O)Nc1ccc([N+](=O)[O-])cc1Cl,2.33,5.18,-0.56
NC(=O)c1cccc(C(=O)Nc2ccc(-c3cccc(-c4nc5cc(F)ccc5[nH]4)c3)cc2)c1,0.18,0.01,0.23
CC(C)(C)N1CCC(N(Cc2ccc(-c3ccc(C(F)(F)F)cc3)cc2)C(=O)Cn2c(CCc3cccc(F)c3F)nc(=O)c3cccnc32)CC1,2.09,0.99,0.47
CCn1c(-c2nonc2N)nc2c(Cl)ncc(O[C@H](CCN)c3ccccc3F)c21,58.6,48.5,20.2
COc1ccc2nc(C)cc(N/N=C/c3ccccc3[N+](=O)[O-])c2c1,2.3,2.99,-0.41
CCn1c(-c2nonc2N)nc2c(-c3ccccc3)ncc(OCCCNCCCN3CCOCC3)c21,2.58,1.32,0.55
Oc1ccc2[nH]c(-c3cccc(F)c3)nc2c1CN1CCCC1,4.75,3.49,1.21
O=S(=O)(NC1CCN(c2ccnc3ccccc23)C1)c1ccc(OC(F)(F)F)cc1 (configuration not stated),2.25,-0.51,2.41
NC(=O)Nc1ccc2c(Nc3ccc(OCc4ccccc4)cc3)ncnc2c1,-1.45,-0.35,-2.05
O=c1cc(NCCCNCc2ccc(C(F)(F)F)c(F)c2)[nH]c2ccccc12,0.24,0.58,-0.68
Cc1cc(N[C@@H](Cc2ccccc2)C(=O)NCCOc2ccccc2)nc(NCCc2ccccn2)n1,6.81,6.41,3.94
